From ChEMBL document CHEMBL1961873, “Compounds: GSK PKIS; Assays: Nanosyn kinase panel” (2012)

Key:
[1] = biological target: Mast/stem cell growth factor receptor Kit (Homo sapiens) (UniProt P10721); conditions: at 1 µM
[2] = test system: Mast/stem cell growth factor receptor Kit (Homo sapiens), P10721 [D816V]; conditions: at 0.1 µM
[3] = test system: Mast/stem cell growth factor receptor Kit (Homo sapiens), P10721 [D816V]; conditions: at 1 µM
[4] = test system: Mast/stem cell growth factor receptor Kit (Homo sapiens), P10721 [T670I]; conditions: at 0.1 µM
Chain of Mast/stem cell growth factor receptor Kit (Homo sapiens), P10721 [T670I] (P10721 whole entry T670I): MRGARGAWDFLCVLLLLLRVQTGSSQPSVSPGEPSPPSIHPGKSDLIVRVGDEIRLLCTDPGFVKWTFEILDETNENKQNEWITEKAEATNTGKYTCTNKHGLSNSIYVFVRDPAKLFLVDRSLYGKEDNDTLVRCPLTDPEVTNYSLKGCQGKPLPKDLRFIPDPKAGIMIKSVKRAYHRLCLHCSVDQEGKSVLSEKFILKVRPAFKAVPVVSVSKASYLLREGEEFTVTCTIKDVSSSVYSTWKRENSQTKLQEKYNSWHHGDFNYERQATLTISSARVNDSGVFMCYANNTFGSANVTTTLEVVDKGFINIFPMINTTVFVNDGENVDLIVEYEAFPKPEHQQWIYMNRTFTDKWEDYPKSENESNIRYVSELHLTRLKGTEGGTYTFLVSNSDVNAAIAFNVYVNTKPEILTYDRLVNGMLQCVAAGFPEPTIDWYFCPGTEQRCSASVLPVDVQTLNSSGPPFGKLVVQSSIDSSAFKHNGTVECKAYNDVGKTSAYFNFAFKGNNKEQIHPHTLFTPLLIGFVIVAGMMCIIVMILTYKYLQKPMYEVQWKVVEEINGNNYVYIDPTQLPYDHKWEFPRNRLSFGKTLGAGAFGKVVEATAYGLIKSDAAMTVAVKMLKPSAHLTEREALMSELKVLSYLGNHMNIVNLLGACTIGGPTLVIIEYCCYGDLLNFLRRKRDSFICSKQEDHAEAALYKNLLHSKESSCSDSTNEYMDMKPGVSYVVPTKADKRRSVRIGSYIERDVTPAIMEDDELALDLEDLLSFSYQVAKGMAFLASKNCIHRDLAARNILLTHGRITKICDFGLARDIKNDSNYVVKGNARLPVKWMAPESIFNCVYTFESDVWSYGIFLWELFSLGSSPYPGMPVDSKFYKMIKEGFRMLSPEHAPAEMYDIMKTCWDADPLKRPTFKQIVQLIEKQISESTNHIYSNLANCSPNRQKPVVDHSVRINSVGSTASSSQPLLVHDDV

[5] = test system: Mast/stem cell growth factor receptor Kit (Homo sapiens), P10721 [T670I]; conditions: at 1 µM
[6] = test system: Mast/stem cell growth factor receptor Kit (Homo sapiens), P10721 [V560G]; conditions: at 0.1 µM
Chain of Mast/stem cell growth factor receptor Kit (Homo sapiens), P10721 [V560G] (P10721 whole entry V560G): as the sequence (P10721 whole entry T670I) above, with V560G, I670T counted along it

[7] = test system: Mast/stem cell growth factor receptor Kit (Homo sapiens), P10721 [V560G]; conditions: at 1 µM
[8] = biological target: Tyrosine-protein kinase Lck (Homo sapiens) (UniProt P06239); conditions: at 0.1 µM
Chain of Tyrosine-protein kinase Lck (Homo sapiens) (P06239 2-509 limits assumed): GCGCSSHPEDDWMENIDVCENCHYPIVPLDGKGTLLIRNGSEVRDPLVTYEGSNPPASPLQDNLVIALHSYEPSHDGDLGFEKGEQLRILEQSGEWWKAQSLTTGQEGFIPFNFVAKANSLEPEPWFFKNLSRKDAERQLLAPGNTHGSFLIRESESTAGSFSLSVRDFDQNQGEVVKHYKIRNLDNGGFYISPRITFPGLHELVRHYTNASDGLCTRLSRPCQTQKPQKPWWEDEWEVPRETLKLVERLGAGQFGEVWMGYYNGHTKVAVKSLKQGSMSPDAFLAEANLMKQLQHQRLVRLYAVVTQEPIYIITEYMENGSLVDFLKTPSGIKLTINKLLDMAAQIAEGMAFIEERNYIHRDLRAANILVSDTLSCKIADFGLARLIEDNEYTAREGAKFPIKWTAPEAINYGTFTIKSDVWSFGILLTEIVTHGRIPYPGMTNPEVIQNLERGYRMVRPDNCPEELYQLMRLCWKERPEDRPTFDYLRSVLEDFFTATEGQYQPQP

[9] = biological target: Tyrosine-protein kinase Lck (Homo sapiens) (UniProt P06239); conditions: at 1 µM
[10] = biological target: Leukocyte tyrosine kinase receptor (Homo sapiens) (UniProt P29376); conditions: at 0.1 µM
Chain of Leukocyte tyrosine kinase receptor (Homo sapiens) (P29376 whole entry): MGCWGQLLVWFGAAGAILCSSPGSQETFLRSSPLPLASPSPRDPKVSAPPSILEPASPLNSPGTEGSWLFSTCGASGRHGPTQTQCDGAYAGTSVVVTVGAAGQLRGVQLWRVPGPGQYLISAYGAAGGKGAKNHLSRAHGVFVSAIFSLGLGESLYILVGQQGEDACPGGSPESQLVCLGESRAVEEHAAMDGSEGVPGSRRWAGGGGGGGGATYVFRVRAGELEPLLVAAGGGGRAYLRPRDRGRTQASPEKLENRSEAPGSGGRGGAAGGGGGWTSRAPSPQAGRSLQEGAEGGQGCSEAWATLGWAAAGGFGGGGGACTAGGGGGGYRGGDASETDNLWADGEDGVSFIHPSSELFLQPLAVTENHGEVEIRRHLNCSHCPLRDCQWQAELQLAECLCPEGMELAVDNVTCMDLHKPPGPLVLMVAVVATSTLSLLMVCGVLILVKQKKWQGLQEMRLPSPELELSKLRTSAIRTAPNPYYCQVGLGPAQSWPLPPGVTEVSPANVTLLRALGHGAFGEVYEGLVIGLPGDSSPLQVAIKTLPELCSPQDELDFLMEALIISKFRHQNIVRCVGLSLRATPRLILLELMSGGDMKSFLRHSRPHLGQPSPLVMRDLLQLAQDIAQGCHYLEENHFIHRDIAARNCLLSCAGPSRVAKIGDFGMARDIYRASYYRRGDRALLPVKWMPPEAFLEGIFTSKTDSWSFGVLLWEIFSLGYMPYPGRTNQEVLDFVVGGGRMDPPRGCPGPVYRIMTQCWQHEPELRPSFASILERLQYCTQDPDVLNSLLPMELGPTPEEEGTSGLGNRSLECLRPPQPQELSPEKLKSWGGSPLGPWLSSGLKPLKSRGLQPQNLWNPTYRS

[11] = biological target: Leukocyte tyrosine kinase receptor (Homo sapiens) (UniProt P29376); conditions: at 1 µM
[12] = biological target: Tyrosine-protein kinase Lyn (Homo sapiens) (UniProt P07948); conditions: at 0.1 µM
Chain of Tyrosine-protein kinase Lyn (Homo sapiens) (P07948 2-512 limits assumed): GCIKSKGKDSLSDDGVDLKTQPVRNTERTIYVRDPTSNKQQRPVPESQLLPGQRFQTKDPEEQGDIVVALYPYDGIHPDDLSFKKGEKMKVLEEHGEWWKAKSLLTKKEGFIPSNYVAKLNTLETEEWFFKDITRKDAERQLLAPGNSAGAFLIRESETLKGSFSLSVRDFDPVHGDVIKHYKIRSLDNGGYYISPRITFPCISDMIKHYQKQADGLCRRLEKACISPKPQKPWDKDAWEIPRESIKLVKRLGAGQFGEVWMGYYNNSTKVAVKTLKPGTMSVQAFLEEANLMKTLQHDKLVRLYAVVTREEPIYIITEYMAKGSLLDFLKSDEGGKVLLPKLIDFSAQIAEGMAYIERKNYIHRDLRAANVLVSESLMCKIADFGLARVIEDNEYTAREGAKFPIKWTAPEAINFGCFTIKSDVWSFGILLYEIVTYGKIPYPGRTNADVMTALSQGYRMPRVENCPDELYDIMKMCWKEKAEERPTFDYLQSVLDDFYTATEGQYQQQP

[13] = biological target: Tyrosine-protein kinase Lyn (Homo sapiens) (UniProt P07948); conditions: at 1 µM
[14] = biological target: Tyrosine-protein kinase Lyn (Homo sapiens) (UniProt P07948); conditions: at 0.1 µM; remark: listed apart in the source
[15] = biological target: Tyrosine-protein kinase Lyn (Homo sapiens) (UniProt P07948); conditions: at 1 µM; remark: listed apart in the source
[16] = biological target: T1, Tyrosine-protein kinase Mer (Homo sapiens) (UniProt Q12866); conditions: at 0.1 µM
T1 sequence (whole entry): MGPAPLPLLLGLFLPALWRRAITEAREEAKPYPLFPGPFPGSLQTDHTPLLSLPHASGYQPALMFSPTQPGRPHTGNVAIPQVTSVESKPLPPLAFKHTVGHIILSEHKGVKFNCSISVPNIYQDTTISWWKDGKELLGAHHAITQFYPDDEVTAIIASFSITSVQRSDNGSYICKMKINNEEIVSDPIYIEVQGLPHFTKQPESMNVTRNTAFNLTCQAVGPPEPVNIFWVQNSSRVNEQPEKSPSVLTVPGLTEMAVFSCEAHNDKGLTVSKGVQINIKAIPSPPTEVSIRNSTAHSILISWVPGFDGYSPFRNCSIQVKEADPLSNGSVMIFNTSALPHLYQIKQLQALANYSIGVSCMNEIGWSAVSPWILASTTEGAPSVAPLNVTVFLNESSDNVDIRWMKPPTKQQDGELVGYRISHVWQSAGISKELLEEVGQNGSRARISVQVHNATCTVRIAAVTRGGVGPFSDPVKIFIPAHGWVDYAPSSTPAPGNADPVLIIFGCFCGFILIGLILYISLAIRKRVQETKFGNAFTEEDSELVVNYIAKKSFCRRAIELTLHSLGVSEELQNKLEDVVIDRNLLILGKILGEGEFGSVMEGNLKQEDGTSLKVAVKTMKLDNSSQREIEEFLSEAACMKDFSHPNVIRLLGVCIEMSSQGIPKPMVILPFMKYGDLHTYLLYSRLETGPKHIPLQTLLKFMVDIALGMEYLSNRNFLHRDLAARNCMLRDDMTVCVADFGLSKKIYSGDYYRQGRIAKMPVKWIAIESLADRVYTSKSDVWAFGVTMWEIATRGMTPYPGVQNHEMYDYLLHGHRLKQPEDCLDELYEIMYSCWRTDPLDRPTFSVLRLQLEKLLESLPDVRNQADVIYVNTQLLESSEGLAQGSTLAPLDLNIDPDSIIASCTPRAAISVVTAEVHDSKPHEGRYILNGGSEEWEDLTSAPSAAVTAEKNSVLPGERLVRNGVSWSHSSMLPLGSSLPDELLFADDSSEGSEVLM

[17] = biological target: T1, Tyrosine-protein kinase Mer (Homo sapiens); conditions: at 1 µM
[18] = biological target: Hepatocyte growth factor receptor (Homo sapiens) (UniProt P08581); conditions: at 0.1 µM
Chain of Hepatocyte growth factor receptor (Homo sapiens) (P08581 whole entry): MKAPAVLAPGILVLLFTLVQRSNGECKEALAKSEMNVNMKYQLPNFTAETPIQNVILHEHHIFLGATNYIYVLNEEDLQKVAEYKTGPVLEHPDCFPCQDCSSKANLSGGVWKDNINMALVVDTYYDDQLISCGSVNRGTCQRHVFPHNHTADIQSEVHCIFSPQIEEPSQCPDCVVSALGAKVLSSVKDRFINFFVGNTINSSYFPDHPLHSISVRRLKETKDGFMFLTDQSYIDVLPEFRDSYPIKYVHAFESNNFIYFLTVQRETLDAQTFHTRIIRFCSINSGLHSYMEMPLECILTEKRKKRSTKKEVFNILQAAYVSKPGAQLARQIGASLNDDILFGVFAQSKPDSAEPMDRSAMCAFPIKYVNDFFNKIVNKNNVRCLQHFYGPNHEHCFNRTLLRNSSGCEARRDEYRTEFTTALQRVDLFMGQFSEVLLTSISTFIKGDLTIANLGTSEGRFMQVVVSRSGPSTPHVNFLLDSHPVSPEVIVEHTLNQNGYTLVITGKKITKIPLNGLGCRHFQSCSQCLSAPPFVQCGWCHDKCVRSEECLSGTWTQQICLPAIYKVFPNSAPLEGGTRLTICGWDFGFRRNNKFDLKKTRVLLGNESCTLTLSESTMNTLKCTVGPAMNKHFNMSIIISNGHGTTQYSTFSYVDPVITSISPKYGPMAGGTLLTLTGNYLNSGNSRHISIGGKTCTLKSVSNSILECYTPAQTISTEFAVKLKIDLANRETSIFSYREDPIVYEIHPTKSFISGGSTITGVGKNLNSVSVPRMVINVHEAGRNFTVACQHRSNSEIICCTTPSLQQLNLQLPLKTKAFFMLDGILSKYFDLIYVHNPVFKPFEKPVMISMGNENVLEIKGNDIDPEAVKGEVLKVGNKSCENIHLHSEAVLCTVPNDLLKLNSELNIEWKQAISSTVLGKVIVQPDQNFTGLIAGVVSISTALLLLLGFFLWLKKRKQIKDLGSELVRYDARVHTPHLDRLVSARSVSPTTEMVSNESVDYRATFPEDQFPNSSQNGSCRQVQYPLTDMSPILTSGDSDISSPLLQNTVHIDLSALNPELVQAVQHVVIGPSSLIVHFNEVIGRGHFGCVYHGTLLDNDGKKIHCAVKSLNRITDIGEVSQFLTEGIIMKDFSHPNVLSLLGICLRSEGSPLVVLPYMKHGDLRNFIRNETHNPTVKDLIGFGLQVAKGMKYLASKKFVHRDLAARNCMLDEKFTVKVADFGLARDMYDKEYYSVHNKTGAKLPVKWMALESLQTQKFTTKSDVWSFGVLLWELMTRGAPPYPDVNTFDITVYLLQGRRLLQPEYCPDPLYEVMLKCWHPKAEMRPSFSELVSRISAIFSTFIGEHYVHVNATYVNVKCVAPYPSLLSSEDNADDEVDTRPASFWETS

[19] = biological target: Hepatocyte growth factor receptor (Homo sapiens) (UniProt P08581); conditions: at 1 µM
[20] = biological target: T2, Muscle, skeletal receptor tyrosine-protein kinase (Homo sapiens) (UniProt O15146); conditions: at 0.1 µM;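 note: values are mean inhibition of MuSK from the GSK PKIS kinase screening panel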
T2 sequence (whole entry): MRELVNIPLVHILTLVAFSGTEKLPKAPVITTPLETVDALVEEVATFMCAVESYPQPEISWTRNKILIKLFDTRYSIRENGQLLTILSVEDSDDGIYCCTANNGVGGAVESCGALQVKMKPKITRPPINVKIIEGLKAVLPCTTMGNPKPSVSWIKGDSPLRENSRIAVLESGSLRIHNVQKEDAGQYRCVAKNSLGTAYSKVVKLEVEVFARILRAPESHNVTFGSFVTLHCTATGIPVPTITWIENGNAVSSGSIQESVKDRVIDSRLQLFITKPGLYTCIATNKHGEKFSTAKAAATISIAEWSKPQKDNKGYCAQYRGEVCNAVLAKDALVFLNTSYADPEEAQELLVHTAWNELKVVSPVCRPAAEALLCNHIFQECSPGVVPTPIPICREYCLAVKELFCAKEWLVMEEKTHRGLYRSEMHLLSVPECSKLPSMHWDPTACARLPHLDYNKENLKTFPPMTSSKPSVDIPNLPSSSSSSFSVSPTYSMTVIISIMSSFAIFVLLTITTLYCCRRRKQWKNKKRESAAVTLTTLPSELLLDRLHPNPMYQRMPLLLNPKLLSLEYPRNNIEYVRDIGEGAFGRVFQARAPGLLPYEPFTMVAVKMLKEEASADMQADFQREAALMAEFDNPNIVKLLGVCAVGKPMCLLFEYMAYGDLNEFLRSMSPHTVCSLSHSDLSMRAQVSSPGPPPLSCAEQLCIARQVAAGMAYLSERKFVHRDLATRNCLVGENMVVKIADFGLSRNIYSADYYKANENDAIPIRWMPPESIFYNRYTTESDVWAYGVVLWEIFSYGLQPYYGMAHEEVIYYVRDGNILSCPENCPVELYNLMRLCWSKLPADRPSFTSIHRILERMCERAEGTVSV

Chain of Mast/stem cell growth factor receptor Kit (Homo sapiens) (P10721 whole entry): as the sequence (P10721 whole entry T670I) above, with I670T counted along it
Chain of Mast/stem cell growth factor receptor Kit (Homo sapiens), P10721 [D816V] (P10721 whole entry D816V): as the sequence (P10721 whole entry T670I) above, with I670T, D816V counted along it

| SMILES | inhibition [1] | inhibition [2] | inhibition [3] | inhibition [4] | inhibition [5] | inhibition [6] | inhibition [7] | inhibition [8] | inhibition [9] | inhibition [10] | inhibition [11] | inhibition [12] | inhibition [13] | inhibition [14] | inhibition [15] | inhibition [16] | inhibition [17] | inhibition [18] | inhibition [19] | inhibition [20] |
| --- | --- | --- | --- | --- | --- | --- | --- | --- | --- | --- | --- | --- | --- | --- | --- | --- | --- | --- | --- | --- |
| CCN1CCC(CC(=O)Nc2n[nH]c3nnc(-c4cccc(F)c4F)cc23)CC1 | 0.38% | 0.53% | 0.47% | 0.27% | 1.83% | 1.48% | -0.83% | 2.01% | 6.17% | 2.06% | 1.45% | 3.32% | 3.55% | 2.16% | 2.2% | -1.66% | -0.36% | 4.54% | 9.2% | 1.85% |
| N#Cc1c(NC(=O)CN2CCOCC2)sc2c1CCCC2 | 7.99% | 3.63% | 3.93% | 4.93% | 3.32% | 2.47% | 3.82% | 1.87% | 4.64% | 4.93% | 4.38% | 4.72% | 7.89% | 2.92% | 5.26% | 1.87% | 4.98% | 7.91% | 13% | 2.41% |
| COc1ccc(-c2cc(-c3c[nH]nc3-c3ccccn3)ccn2)cc1 | 9.66% | 4.3% | 11.7% | 4.24% | 4.17% | -1.03% | 2.87% | 2.68% | 5.16% | 5.4% | 5.89% | 6.64% | 15.2% | 3.87% | 11.2% | 1.3% | 2.69% | 8.94% | 3.52% | 3.4% |
| O=C(Nc1n[nH]c2cc(-c3ccc(F)cc3)ccc12)C1CC1 | 5.1% | 3.06% | 5.66% | 3.36% | 4.92% | -2.61% | 0.08% | 1.9% | 7.59% | 2.47% | 2.75% | 6.61% | 5.51% | 3.7% | 3.43% | 2.14% | 2.68% | 1.03% | 0.71% | 2.93% |
| Nc1nc(-c2cccc(Cl)c2)c(-c2ccc3ncccc3n2)s1 | 7.87% | 1.78% | 8.71% | 4.73% | 6.56% | -0.42% | -0.36% | 2.31% | 8.23% | 6.27% | 6.22% | 7.27% | 16.1% | 5.14% | 13.2% | 2.09% | 7.21% | 6.65% | 7.33% | 2.01% |
| Fc1ccc(-c2nn3ncccc3c2-c2ccnc(Nc3ccc4c(c3)OCCO4)n2)cc1 | 91.9% | 3.55% | 4.13% | 5.56% | 27.3% | 16.3% | 64.5% | 44.7% | 85.1% | 3.99% | 5.5% | 32.5% | 78.8% | 26% | 72.7% | 5.86% | 31.5% | 4.89% | 10.7% | 3.02% |
| CCn1c(-c2nonc2N)nc2cnc(Oc3cccc(NC(=O)c4ccc(N(C)C)cc4)c3)cc21 | 1.33% | 0.14% | -1.44% | 0.35% | -0.9% | -2.78% | 2.28% | -0.65% | 1.33% | 1.6% | 0.1% | 1.48% | 1.6% | 0.82% | 1.31% | 0.23% | 0.04% | -1.57% | -4.37% | 2.84% |
| CN1CCC(n2cnc(-c3ccc(F)cc3)c2-c2ccnc(Nc3ccccc3)n2)CC1 | 6% | 1.84% | 2.39% | 3.38% | 1.42% | -1.35% | 4.06% | 4.17% | 20.5% | 2.75% | 1.97% | 4.88% | 23.3% | 2.82% | 13.9% | 0.46% | 6.83% | -0.26% | 9.59% | 1.28% |
| Nc1nc(-c2ccc(F)cc2)c(-c2ccc3ncccc3n2)s1 | 9.66% | 1.91% | 5.04% | 4.73% | 5.34% | 2.59% | 2.66% | 9.43% | 16.7% | 3.99% | 7.86% | 9.43% | 39.4% | 7.37% | 33% | 2.57% | 5.56% | 4.07% | 10.1% | 3.45% |
| COC(=O)Nc1nc2ccc(S(=O)(=O)c3ccc(NC(=O)Nc4cc(C(F)(F)F)ccc4F)cc3)cc2[nH]1 | -0.26% | 3.87% | 5.14% | 1.09% | -0.17% | -0.14% | 0.67% | 2.26% | 3.94% | 1.63% | 0.53% | 3.86% | 3.43% | 1.56% | 3.05% | 0.88% | 4.05% | -2.38% | 0.66% | 2.5% |
| COc1cccc(-c2c[nH]c3c(N/N=C/c4ccncc4)ncnc23)c1 | 88% | 8.75% | 38.7% | 7.21% | 51.1% | 4.19% | 19.6% | 35.1% | 82% | 3.15% | 2.09% | 40.1% | 83.3% | 33.8% | 81.8% | 2.09% | 15.7% | 4.89% | 27.3% | 13.4% |
| CNC(=O)c1cncc(/C=C/c2ccccc2Cl)c1 | 10.7% | -0.76% | 3.85% | -1.89% | 3.4% | 2.25% | 8.8% | 4.51% | 5.49% | -0.19% | 1% | 1.6% | 11.3% | 1.83% | 8.12% | 3.56% | 2.42% | 3.72% | 4.48% | 0.71% |
| CCN(CC)S(=O)(=O)c1ccc(OC)c(Nc2ncc(-c3ccccc3)o2)c1 | 87.8% | 3.78% | 6.46% | 3.41% | 48.3% | 7.63% | 13.6% | 4.39% | 24.8% | -0.3% | -0.4% | 4.63% | 34.8% | 4.28% | 28.9% | 0.62% | 2.09% | 3.7% | 4.3% | -2.42% |
